# CSC inhib: cancer stem cell inhibition; inhibition, % at 7.5 µM; actives 1.1% (n = 300,000); cancer stem cell-like cells viability, luminescence; in the data active = inhibition above about 75%; tested in HMLE shEcad cells
# Beta apoptosis: beta cell apoptosis inhibition; INS-1E cytokine-induced death, ATP luminescence, 48 h; percent of positive-control rescue, neutral wells zero; protection from apoptosis, % (concentration not given with the values); actives 0.8% (n = 300,000); AID 435005;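 active = Every replicate reaches about 75%, or at least half do and their mean reaches it too, limit read from the data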;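 note: 0% = cytokine-treated negative control wells and 100% = positive control rescue; higher means more ATP so stronger rescue from cytokine killing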
# Mdm2 MdmX PPI: human Mdm2/MdmX binding inhibition; O15151+Q00987; SaOS-2 split-luciferase Mdm2/MdmX complementation, luminescence; inhibition, % at 8 µM; actives 3% (n = 330,000); AID 485346;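 active = inhibition of at least 50% at 8 µM in the primary screen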
# NR3A LBD binder: NR3A (human) ligand-binding domain modulation; NR3A LBD differential scanning fluorimetry, Tm shift; 0% = protein alone, 100% = glycine-bound protein; Tm shift relative to glycine control, % at 25 µM; actives 2.5% (n = 340,000);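 active = melting temperature shift of at least 10% of the positive control shift, at one fixed dose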
# SKKanGAS inh: inhibitors of SKKanGAS S. pyogenes growth in kanamycin (SK-promoter or general growth effect). AID 1662. actives 1.3% (n = 300,000). inhibition, % at 7.5 µM. BacTiter-Glo, 6 h;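 active = mean replicate score, as percent of positive control median, at least 50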;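 note: strain carries kanamycin resistance gene driven by streptokinase promoter and grows in 40 µg/ml kanamycin; loss of luminescence reflects streptokinase promoter inhibition or plain growth inhibition; 0% = median of DMSO wells and 100% = positive control at its reference dose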
# MPTP block: inhibitors of mitochondrial permeability transition pore. isolated mouse mitochondria, Ca2+ swelling absorbance, 30 min. inhibition, % at 10 µM. actives 1.4% (n = 360,000). AID 602449;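 active = inhibition of 50% or more, scaled per plate between neutral and stimulator controls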;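 note: 0% = DMSO wells given calcium and 100% = 1 mM EGTA wells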
# Mdm2-MdmX conf: human Mdm2/MdmX binding inhibition, confirmed. shares compounds with Mdm2 MdmX PPI. luminescent assay. inhibition, % at 8 µM. actives 55% (n = 10,000); in the data active = inhibition above about 40%
# FLuc counter: inhibits full-length luciferase, flagging false Mdm2/MdmX hits; shares compounds with Mdm2 MdmX PPI; inhibition, % at 8 µM; AID 504607; SaOS-2 full-length luciferase counterscreen, luminescence; actives 77% (n = 6,200);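 active = mean inhibition at 8 µM reaching about 37%, which flags the compound as non-specific, limit read from the data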;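 note: p53-null SaOS-2 cells with luciferase driven by a doxycycline-inducible promoter; compound on cells about two nights before reading with doxycycline added after day one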
# Numbers without * were called inactive; . = no result given. Rows were chosen to be rich in hits. Some 6.9% of all compounds tested hit in one or more screens of this group.
SMILES,CSC inhib,Beta apoptosis,Mdm2 MdmX PPI,NR3A LBD binder,SKKanGAS inh,MPTP block,Mdm2-MdmX conf,FLuc counter
COc1ccc(C2=NNC(=Nc3cc(S(=O)(=O)N(C)C)ccc3C)SC2)c(OC)c1,1.2,103.3*,66.7*,-1.3,2.7,10.3,49.6*,54.4*
CCNC(=O)COC(=O)c1ccc(-n2nc(C)cc2C)cc1,-8.1,2.6,-1.0,-2.1,-4.0,-1.1,.,.
Cc1ccc(S(=O)(=O)N2c3ccccc3-c3c(ssc3=S)C2(C)C)cc1,-4.5,-10.9,5.4,5.4,-0.3,3.4,.,.
O=C(Nc1cccc(O)c1)c1ccc(Br)cc1,-8.8,1.9,6.0,5.2,3.5,-2.0,.,.
CC(=O)NCc1ccc(S(=O)(=O)N2CCCN(C)CC2)cc1,-12.9,-5.9,-33.8,-3.6,1.8,-0.4,.,.
CCc1ccc2c(c1)C1(C(=O)N2)N2CCCC2C(C(=O)c2ccc3ccccc3c2)C12C(=O)Nc1ccccc12 (stereo not given),159.5*,121.1*,91.2*,2.0,28.6,6.3,37.5,90.7*
CCc1ccc(NC(=O)CSc2nc3ccccc3c(=O)n2CCCC(=O)N2CCCC2)cc1,39.7,.,51.7*,-2.7,3.0,8.2,48.9*,42.2*
O=C(Nc1ccc(Cl)cc1)Nc1ccccc1C(=O)NCc1ccco1,.,.,5.0,-4.7,-0.6,1.8,.,.
COc1ccc([N+](=O)[O-])cc1N(CC(O)CN1C(=O)NC(C)(C)C1=O)S(=O)(=O)c1ccc(C)cc1 (stereo not given),.,.,.,.,.,1.1,.,.
COc1ccc(N2CCOCC2)c(NC(=O)c2cccnc2)c1,-0.3,-1.1,17.8,1.7,4.7,-0.5,.,.
COC(=O)C1=C(C)N(Cc2ccccc2)C(=NCC(C)C)N[C@H]1c1cccc(F)c1,.,-13.6,78.8*,-1.3,.,1.5,44.9*,45.4*
Cc1ccc2c(c1)C1CN(C)CCC1N2Sc1ccccc1[N+](=O)[O-] (stereo not given),10.3,-5.2,61.1*,0.5,-7.0,0.6,40.2*,62.0*
O=C(O)/C=C/c1cn(-c2ccccc2)nc1-c1ccc(-c2ccc([N+](=O)[O-])cc2)o1,35.5,-7.7,18.6,-3.5,-1.3,3.6,.,.
CN(C)C(=O)c1ccc2c(c1[N+](=O)[O-])C(=O)c1ccccc1C2=O,4.7,28.7,14.1,-2.7,19.1,1.0,.,.
c1ccc(Cn2c(CNc3nc4ccccc4n3CCN3CCCCC3)nc3ccccc32)cc1,16.9,0.4,56.7*,-0.2,5.1,10.0,14.8,.
CCCN(CCC)CCCNC(=S)Nc1ccc2nc(N3CCN(CC)CC3)cc(C)c2c1,8.9,-7.6,52.9*,1.5,-4.6,1.0,29.7,.
COc1ccc(S(=O)(=O)Nc2cc3c(C(C)=O)c(C)oc3c3ccccc23)cc1,68.9,.,66.5*,3.6,13.2,0.1,70.0*,80.1*
CC(=O)c1cccc(NC(=O)CSc2nnc(-c3ccncc3)o2)c1,-7.0,0.6,4.3,-1.3,.,-1.0,.,.
COc1ccc(-c2csc(Nc3cc(C)ccn3)n2)cc1C,6.1,1.3,-40.8,7.5,32.5,-0.7,.,.
Cc1cc(C(=O)COC(=O)c2ccc(N)c([N+](=O)[O-])c2)c(C)n1-c1ccc2c(c1)OCO2,9.4,20.9,13.1,-2.5,28.4,14.2,.,.
O=c1c2cc(Br)ccc2nc(-c2cccc(C(F)(F)F)c2)n1O,13.9,7.4,55.5*,-8.1,111.1*,6.3,42.1*,29.9
Cc1cccc(CS(=O)(=O)Cc2ccc(C(=O)NC(C)c3ccccc3)o2)c1 (stereo not given),-8.1,3.5,1.0,-1.6,-5.7,-1.0,.,.
COc1cc2c(cc1OC)CN(C(=O)c1cccc(S(=O)(=O)N3CCc4ccccc43)c1)CC2,33.5,1.2,90.2*,0.4,.,0.9,59.4*,85.7*
